Assay in all cases: NCI-60 one-dose screen, 48 h (100 = growth as untreated, 0 = no growth, -100 = all killed)
Settings in all cases: 10 µM unless noted

The test system of experiment [1] is SR leukemia.
The subject of experiment [2] is RPMI-8226 leukemia.
The test system of experiment [3] is OVCAR-8 ovarian.
Experiment [4] deals with OVCAR-5 ovarian.
For experiment [5], the system named is OVCAR-4 ovarian.
The test system of experiment [6] is SK-OV-3 ovarian.
In experiment [7] the test system is IGROV1 ovarian.
For experiment [8], the system named is OVCAR-3 ovarian.
Experiment [9] deals with HS 578T breast.
The subject of experiment [10] is NCI/ADR-RES ovarian.
The subject of experiment [11] is T-47D breast.
For experiment [12], the system named is BT-549 breast.
In experiment [13] the test system is MDA-MB-435 melanoma.
Experiment [14] has as its system SW-620 colon.
Experiment [15] relates to MCF7 breast.
In experiment [16] the test system is HCT-116 colon.
In experiment [17] the test system is HCC-2998 colon.
Experiment [18] concerns KM12 colon.

Structures are written as SMILES. The panel holds about 83,000 compounds, 20% with a hit somewhere; the sample as a whole holds those more often.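 Negative percent growth values reflect cell death: -40 means 40% of the cells present at the start died, and -100 means all died.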 Values without a mark were called inactive. The source made the active and inactive calls. The calls were made as follows: active = growth percent below 10; inactive = the rest.

Turning to `CC1(C)[C@@H](O)CC[C@]2(C)[C@H]3CC[C@@H]4[C@H]5[C@H](C(=O)/C=C\c6ccccn6)CC[C@]5(O)CC[C@@]4(C)[C@]3(C)CC[C@@H]12`, the growth was -17.6% (active) in [1]; -19.2% (active) in [2]; 39.5% in [3]; 48.4% in experiment [4]; 32.9% in experiment [5]; 89.8% in experiment [6]. Further, the growth in [7] was 34.5%; in [8], 25.4%; in [9] it was 39.2%; in experiment [10], 26.4%; in experiment [11] it was 59%; in experiment [12] it was 36%. Moreover, the growth is 27.4% in [13]; 18.5% in experiment [14]; 31.8% in experiment [15]; 2.84% (active) in experiment [16]; 52% in experiment [17]; 30.7% in experiment [18].
For the compound `C=C1CC[C@@H]2[C@](C)(CO)[C@H](O)CC[C@@]2(C)[C@@H]1C/C(O)=C1\CCOC1=O`, the growth in experiment [1] was 83.6%; in experiment [2] it was 83.8%; in experiment [3] it was 98.5%; in experiment [4], 120%; in experiment [5], 94.7%; in [6] it was 113%. Further, the growth in [7] is 107%; in experiment [8], 93.2%; in experiment [9] it was 92.3%; in experiment [10], 98%; in [11], 96.6%; in experiment [12], 109%. Besides, the growth in experiment [13] was 94.6%; in experiment [14], 94.9%; in experiment [15], 77%; in [16], 95.4%; in experiment [17], 104%; in [18] it was 111%.
As for `CCc1ccc(SC2c3ccc(N(CC)CC)cc3Oc3nc(N)c(C#N)c(N)c32)cc1` (centres undefined), the growth in [1] is -0.413% (active); in experiment [2], -29.6% (active); in experiment [3] it was 5.08% (active); in experiment [4], -84.2% (active); in [5] it was 7.28% (active); in [6] it was 17.8%. Also, the growth is -78% (active) in [7]; -64.8% (active) in [8]; 9.11% (active) in [9]; 5.13% (active) in [10]; -27.3% (active) in experiment [11]; 65.9% in [12]. Further, the growth in experiment [13] was -0.759% (active); in experiment [14], -24.8% (active); in experiment [15], -84.9% (active); in experiment [16], -83.1% (active); in [17] it was -83% (active); in [18], -57.9% (active).
On to `COc1c(N2CC3CCCNC3C2)c(F)cc2c(=O)c(C(=O)N/N=C/c3c[nH]c4ccccc34)cn(C3CC3)c12` (centres undefined), for which the growth in [1] was -12.2% (active); in experiment [2], 78.2%; in experiment [3], 99%; in experiment [4], 116%; in [5], 106%; in experiment [6], 130%. Moreover, the growth in experiment [7] was 97.9%; in experiment [8], 103%; in [9], 110%; in [10], 104%; in experiment [11], 116%; in [12], 100%. In addition, the growth in experiment [13] was 105%; in experiment [14], 90.7%; in experiment [15] it was 55%; in [16], 56.7%; in [17], 119%; in experiment [18], 98.7%.
Regarding `O=S(=O)(Oc1ccc(-c2nnc(Nc3ccccc3)s2)cc1)C(F)(F)C(F)(F)C(F)(F)C(F)(F)C(F)(F)C(F)(F)F`, the growth is 19.5% in experiment [1]; 105% in [2]; 107% in experiment [3]; 93.3% in experiment [4]; 107% in experiment [5]; 108% in [6]. In addition, the growth was 107% in experiment [7]; 108% in experiment [8]; 98.4% in [9]; 103% in [10]; 104% in experiment [11]; 112% in experiment [12]. The growth is 103% in experiment [13]; 103% in experiment [14]; 90.7% in experiment [15]; 109% in [16]; 105% in experiment [17]; 102% in [18].
For `COc1ccc(NCc2cn(-c3ccc(C(=O)O)cc3)nc2-c2cc(C(F)(F)F)cc(C(F)(F)F)c2)cc1`, the growth in experiment [1] is 112%; in experiment [2] it was 67.2%; in experiment [3], 109%; in experiment [4], 104%; in experiment [5], 100%; in [6], 99.6%. The growth in [7] is 108%; in experiment [8] it was 101%; in experiment [9] it was 81.5%; in experiment [10], 96.8%; in experiment [11] it was 76.6%; in experiment [12], 110%. Also, the growth is 101% in experiment [13]; 102% in experiment [14]; 90.9% in [15]; 95.2% in [16]; 104% in experiment [17]; 99.8% in experiment [18].
Consider `NC(N)=Nc1ccc(Oc2cccc(Nc3cccc(C(F)(F)F)c3)c2)cn1`, for which the growth in experiment [1] was -46.9% (active); in experiment [2] it was -41.5% (active); in [3], 45.4%; in [4], 50.4%; in experiment [5] it was 24.7%; in experiment [6] it was 67.8%. Besides, the growth is 13.8% in experiment [7]; -66.6% (active) in experiment [8]; 52.8% in [9]; 46.6% in experiment [10]; 37.3% in experiment [11]; 61.2% in experiment [12]. The growth is -20.6% (active) in experiment [13]; -79.1% (active) in [14]; -69.1% (active) in experiment [15]; -76.8% (active) in experiment [16]; -91.9% (active) in [17]; -82.8% (active) in [18].
Regarding `C#Cc1nc(/C=C/C(=O)c2nccn2C)cs1`, the growth was -40.8% (active) in experiment [1]; -39.9% (active) in experiment [2]; 27.1% in experiment [3]; -87.4% (active) in [4]; 33.7% in experiment [5]; -59.7% (active) in [6]. Besides, the growth in [7] was -59.1% (active); in experiment [8], -64.4% (active); in [9] it was -6.46% (active); in experiment [10] it was -26.1% (active); in [11], -23.4% (active); in experiment [12], -59.1% (active). Moreover, the growth in experiment [13] is 1.27% (active); in experiment [14], -24.9% (active); in experiment [15] it was -30% (active); in experiment [16], -48.8% (active); in experiment [17], -83.1% (active); in experiment [18], -43.5% (active).

These data come from PubChem BioAssay (NCI).
